Source: PubChem (National Center for Advancing Translational Sciences (NCATS))
PLK1 PBD inh – PLK1 (human) polo-box domain binding inhibition; P53350; Plk1 PBD binding of FITC phosphopeptide, fluorescence polarization; Potency, µM, for inactives: max response, negative = inhibition, actives largely listed as inhibitors; hit rate 2.8% among 360,000; also: series mostly up to about 57 µM; nearly all actives have a fitted effect of over 65% in size
Target sequence (P53350 whole entry, looked up, the tested form may be a part): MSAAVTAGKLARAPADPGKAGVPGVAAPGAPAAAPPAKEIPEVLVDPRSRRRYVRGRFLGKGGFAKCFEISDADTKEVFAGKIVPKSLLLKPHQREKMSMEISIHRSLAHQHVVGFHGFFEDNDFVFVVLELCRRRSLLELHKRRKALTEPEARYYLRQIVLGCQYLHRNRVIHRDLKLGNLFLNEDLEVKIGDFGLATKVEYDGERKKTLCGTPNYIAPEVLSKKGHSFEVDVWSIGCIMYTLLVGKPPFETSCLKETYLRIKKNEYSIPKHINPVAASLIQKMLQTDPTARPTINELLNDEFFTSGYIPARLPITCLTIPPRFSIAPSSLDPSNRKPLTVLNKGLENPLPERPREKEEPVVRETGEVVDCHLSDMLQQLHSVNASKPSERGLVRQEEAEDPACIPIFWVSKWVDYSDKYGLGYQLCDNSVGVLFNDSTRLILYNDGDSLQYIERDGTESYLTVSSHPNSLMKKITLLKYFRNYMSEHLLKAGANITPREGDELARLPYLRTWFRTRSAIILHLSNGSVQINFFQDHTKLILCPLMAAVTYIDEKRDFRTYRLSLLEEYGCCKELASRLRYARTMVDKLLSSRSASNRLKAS
ALDH1A1 inh – inhibitors of human aldehyde dehydrogenase 1A1. hit rate 7.3% among 220,000. AID 1030. Purified ALDH1A1, NADH fluorescence, propionaldehyde substrate. Potency, µM (titrated, usually from 75.3 µM), inactives show at the top dose activity, negative = inhibition, most hits filed as inhibitors; active = well fitted inhibition curve with a large enough effect, not every such curve was filed as active; inconclusive = small, poorly fitted or top-dose-only effect, or another doubt; inactive = no such curve, though single readings can be large or run the other way;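 also: plate controls were no enzyme wells and a reference inhibitor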
Gal4-VP16 FLuc – Gal4-VP16 reporter inhibition counter-screen | Drosophila S2 Gal4-VP16 UAS-luciferase, luminescence, 20 h | Potency, µM (top dose mostly 53.6 µM), for inactives: at the top dose activity, negative = inhibition, actives largely listed as inhibitors | hit rate 3.5% among 310,000;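 also: Gal4-VP16 expression switched on by copper sulfate through the metallothionein promoter; nearly all actives have a fitted effect of over 50% in size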
RORgamma inh – inhibitors of mouse ROR gamma transcriptional activity; P51450; Drosophila S2 Gal4-RORgamma UAS-luciferase reporter, 20 h; Potency, µM (titrated, usually from 53.6 µM), inactives show at the highest dose activity change, negative = inhibition, usual class: inhibitors; hit rate 5.4% among 310,000; also: nearly all actives have a fitted effect of over 60% in size
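Stable Schneider cell line, Gal4 DNA-binding domain fused to ROR gamma, UAS-luciferase. Cmpd 1 hr RT → CuSO4 700 uM final → 20 hr RT → luciferase reagent 10 min → luminescence.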
Sfp PPTase inh – Sfp phosphopantetheinyl transferase inhibition; Q9F4F7; Biochemical Sfp PPTase activity, qHTS; Potency, µM, without a hit: largest response in the series, negative = inhibition, hits mostly inhibitors; hit rate 3.5% among 310,000;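 also: the enzyme is Sfp with the accession as filed and its product quenches rhodamine fluorescence; 0% = enzyme reaction without inhibitor and -100% = no enzyme wells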
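Step 1, compound plus 15 nM Sfp-PPTase, 15 min, room temperature. Step 2, add rhodamine-CoA (5 uM) and BHQ-2-YbbR (12.5 uM). Step 3, read 525/598 nm fluorescence at 0 and 30 min.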
Active calls of the source: *; ? = inconclusive; . = no result shown; [ ] = remark or other dose. Only some compounds are listed: those with a hit (about 12% of all), similar ones and a draw of the others. Unless noted, calls follow the shape of the dose curve; as a rule, active = well fitted curve in the direction sought with a large enough effect; inconclusive = small, poorly fitted or top-dose-only effect, or another doubt; inactive = no such curve, though single readings can be large; an effect the other way counts as inactive or inconclusive. Unless noted, % is scaled to controls: 0 for no effect and ±100 for the full control effect; potency is read from the fitted curve at half-maximal effect.

SMILES | PLK1 PBD inh | ALDH1A1 inh | Gal4-VP16 FLuc | RORgamma inh | Sfp PPTase inh
Oc1ccc(/C=N/Nc2ccc(Cl)nn2)c(O)c1O | 17µM* | . | -3% | -25% | 10µM*
CCn1cc(/C=C(/C#N)S(=O)(=O)c2ccccc2)cn1 | -1% | ? | -6% | 18% | -9%
COC(=O)c1ccc(CSc2nc3ccccc3s2)o1 | -6% | -15% | 1%[0.365 µM] | ? | -12%
CCN1C(=O)CS/C1=C(\C#N)S(=O)(=O)c1ccccc1 | 5% | -13% | -9% | -19% | 16%
CCOC(=O)N/N=C1\CC(C)CC(C)(C)C1 (stereo not drawn) | -11% | 16% | -4% | 15% | 17%
Cc1ccc(C(c2c(O)nc3n(c2=O)CCS3)c2c(O)nc3n(c2=O)CCS3)cc1 | 17µM* | ? | 3% | -9% | ?
CCOC(=O)C1=CCC(c2ccccc2C(F)(F)F)N(S(=O)(=O)c2ccc(C)cc2)C1 (stereo not drawn) | -18% | . | . | . | .
CCN(CC)C(=O)C1CCN(c2ncnc3c2cnn3-c2ccc(C)cc2C)CC1 | -10% | 10µM* | 2% | 23% | 56µM*
CCCc1nc2ccccc2c(=O)n1/N=C/c1c(C)[nH]n(-c2ccc(C)cc2)c1=O | -20% | -7% | ? | 13µM* | 12%
N[C@H](C(=O)O)C1C(C(=O)O)C1C(=O)O (stereo partly drawn) | . | ? | . | . | 50µM*
CC(C)CO/N=C1/C[C@@H](O)[C@@H](O)[C@@H]2[C@@H]3C(=O)N(c4cccc(Oc5ccccc5)c4)C(=O)[C@H]3CC[C@H]12 | . | -5%[13.5 µM] | -10%[10 µM] | 9%[10 µM] | 25%
O=C(O)c1cc(-c2ccc(Cl)cc2)n(-c2cccc(Cl)c2)n1 | -18% | . | 7% | 5% | 12%
N#CCCn1cc(C=C(C#N)C#N)c(-c2ccc(-c3ccccc3)cc2)n1 | -9% | ? | 20µM* | ? | ?
Fc1cccc(NC(=S)NCc2ccc(Cl)cc2)c1 | -18% | -4% | 18µM* | 6.3µM* | 7%
CCc1nc2ccc(C(=O)NCCCn3ccnc3)cn2c1N(CC)C(=O)NCCc1ccccc1 | -10% | . | . | . | .
CCOc1ccccc1NC(=O)CN1C(=O)COc2ccc(S(=O)(=O)N3CCOCC3)cc21 | 5.3µM* | . | -9% | -10% | 5%
CCOC(=O)c1c(C)[nH]c(C(=O)COC(=O)CSC)c1C | -9% | -2% | 2% | -38% | 19%
CC(C)(C)c1ccc2c(c1)OC(C(=O)N/N=C\c1ccncc1)CO2 (stereo not drawn) | 3% | . | ? | 27% | 10%
O=C(c1ccc(S(=O)(=O)c2cccc(Cl)c2)c([N+](=O)[O-])c1)N1CCN(Cc2ccccc2)CC1 | -1% | 0% | 25µM* | ? | -1%
O=C(O)c1ccc(CSCc2ccccc2Cl)o1 | 21µM* | . | -27% | 6% | 21%
COc1cccc(NC(=S)N(CCN(C)C)C(C)c2ccco2)c1 (stereo not drawn) | -5% | 4% | -25% | ? | -5%
COC(=O)c1ccc(C2/C(=C(\O)c3ccc4c(c3)OCCO4)C(=O)C(=O)N2c2nnc(C)s2)cc1 (stereo not drawn) | -21% | . | -3% | 18% | -1%
Cc1nn(Cc2ccccc2)c(C)c1N | -15% | -2% | -18% | -20% | 1%
CCOC(=O)C(CCc1ccccc1)NC(C)C(=O)N1Cc2cc(OC)c(OC)cc2CC1C(=O)O (stereo not drawn) | . | . | 3% | -10% | 18%
CC1=C(C(=O)NCc2ccc(Cl)cc2)C2(CCC(C)CC2)OC1=O (stereo not drawn) | -5% | . | 3% | 32% | 20%
SMILES | PLK1 PBD inh | ALDH1A1 inh | Gal4-VP16 FLuc | RORgamma inh | Sfp PPTase inh
Cc1[nH]c2ccccc2c1C(=O)CSc1nc2ccccc2c(=O)n1-c1ccccc1F | . | 0.56µM* | 3% | -9% | 4%
Cc1cc(C)cc(OCC(O)CN2CCC(CN3C(=O)c4cccc5cccc(c45)C3=O)CC2)c1 (stereo not drawn) | 27µM* | 8% | -5% | 2% | -1%
CCOCCCNC(=O)CN1C(=O)CSc2ccc(S(=O)(=O)N3CCOCC3)cc21 | 1% | . | 3% | -31% | 10%
COc1cccc(N2C(=O)/C(=C\c3cccs3)NC2=S)c1 | -3% | 15% | ? | 10µM* | -5%
O=C(CC1Oc2ccccc2NC1=O)NCc1ccccc1 (stereo not drawn) | 21µM* | 9% | -16% | -10% | 7%
COCCN=c1scc(-c2cccs2)n1/N=C/c1ccc(O)c(O)c1O | 7.5µM* | 1.1µM* | ? | -95% | 7.1µM*
O=C1CC(c2ccc(Cl)cc2)Oc2ccc(Cl)cc21 (stereo not drawn) | -13% | . | . | . | .
CCOc1ccccc1C(=O)NC(C(=O)OCC(=O)Nc1nnc(-c2ccccc2)o1)C(C)C (stereo not drawn) | -18% | ? | 5µM* | 2.2µM* | 28%
CC(C)CN1C(=O)c2ccccc2C1(O)Cc1ccccc1 (stereo not drawn) | -1% | ? | 20µM* | ? | ?
CCC(=O)Nc1cccc2cccnc12 | -21% | 11% | -12%[10 µM] | -18% | 6%
CCOC(=O)c1c(/N=C/N(C)C)sc(/C=N/Nc2ccccc2)c1-c1ccccc1 | 24µM* | 25µM* | -16% | -11% | 2%
Cc1c(C)c2c(c(C)c1OC(=O)c1cccnc1)CC[C@@](C)(CCC[C@H](C)CCC[C@H](C)CCCC(C)C)O2 | . | . | -1% | 1% | 7%
COc1ccc2[nH]cc(CCNC(=O)Nc3ccccc3C)c2c1 | -16% | . | 3% | 1% | 4%
Cc1[nH]n(-c2ccccc2)c(=O)c1/C=N/NC(=O)c1cccc(F)c1 | -6% | . | 1.3µM* | 0.56µM* | 1%
S=c1[nH]nc(-c2ccccn2)n1/N=C/c1ccco1 | -9% | . | 0% | -24% | 45µM*
Cc1nn(-c2ccccc2)c(Cl)c1/C=C(\C#N)C(=O)NC(C)C | -12% | 14µM* | ? | ? | -21%
O=C(COC(=O)C12CC3CC(CC(Br)(C3)C1)C2)Nc1ccc2[nH]c(=O)[nH]c2c1 | -1% | . | . | . | .
O=C(NC(=S)NC1CCCC1)c1ccccc1Br | -6% | ? | ? | 4.5µM* | 21%
C=CCN1CCN(C(c2ccc(OC)c(OC)c2)c2nnnn2C(C)(C)C)CC1 (stereo not drawn) | -4% | 2% | -3% | 24% | 79µM*
COc1nc(NCCO)nc(Nc2ccccc2F)n1 | 27µM* | 2% | 8%[10 µM] | 19% | 9%
CC1=C(C#N)c2nc(N)c(C#N)c(C)c2/C1=C\c1ccc(OCC(=O)O)c(Cl)c1 | 8.4µM* | . | -5% | -14% | ?
NC(=O)C1CCCN(C(=O)CN2C(=O)NC(c3ccccc3)(c3ccccc3)C2=O)C1 (stereo not drawn) | 2% | . | . | . | .
Cc1cc(CN(C)C(=O)c2cc(COc3ccc4ncccc4c3)on2)on1 | -2% | -6% | 3.2µM* | 7.9µM* | 14%
CC1CC=CC2C1C(=O)N(Cc1ccccc1)C2c1ccc(-c2cc3ccccc3s2)cc1F (stereo not drawn) | . | . | ? | 15% | 9%
CC[C@@H](NC(=O)[C@H](Cc1ccccc1)NC(=O)CC[C@H]1O[C@@H](n2ccc(=O)[nH]c2=O)[C@H](O)[C@@H]1O)c1ccccc1 | -3% | . | . | . | .
Nc1c(C(=O)NCC2CCCO2)sc2nc3c(c(-c4ccco4)c12)CC/C3=C\c1ccco1 (stereo not drawn) | ? | ? | -2% | 9% | 32µM*
COc1ccc(C(C)=NNc2ccc([N+](=O)[O-])cc2S(=O)(=O)Nc2ccccc2C(=O)O)c(OC)c1 | 21µM* | . | . | . | .
CCN(CC)S(=O)(=O)c1cccc(S(=O)(=O)N2CCCCC2)c1 | 2% | 3.5µM* | -4% | 21% | 17%
COC(=O)C1CC1[C@H](NC(=O)c1cccnc1)c1ccccc1 (stereo partly drawn) | . | . | 1% | -24% | 16%
